Biological target: Solute carrier family 2, facilitated glucose transporter member 1 (Homo sapiens) (UniProt P11166)
Test: ST_JUDE_LEISH: Cytotoxicity at 2uM final concentration against transgenic Leishmania Mexicana promastigotes LmGLUT1 that are glucose transport deficient and complemented with the human glucose transporter GLUT1. Activity is measured by DNA content using SYBR green in vitro
Assay type: functional

Sequence of Solute carrier family 2, facilitated glucose transporter member 1 (Homo sapiens) (P11166 whole entry): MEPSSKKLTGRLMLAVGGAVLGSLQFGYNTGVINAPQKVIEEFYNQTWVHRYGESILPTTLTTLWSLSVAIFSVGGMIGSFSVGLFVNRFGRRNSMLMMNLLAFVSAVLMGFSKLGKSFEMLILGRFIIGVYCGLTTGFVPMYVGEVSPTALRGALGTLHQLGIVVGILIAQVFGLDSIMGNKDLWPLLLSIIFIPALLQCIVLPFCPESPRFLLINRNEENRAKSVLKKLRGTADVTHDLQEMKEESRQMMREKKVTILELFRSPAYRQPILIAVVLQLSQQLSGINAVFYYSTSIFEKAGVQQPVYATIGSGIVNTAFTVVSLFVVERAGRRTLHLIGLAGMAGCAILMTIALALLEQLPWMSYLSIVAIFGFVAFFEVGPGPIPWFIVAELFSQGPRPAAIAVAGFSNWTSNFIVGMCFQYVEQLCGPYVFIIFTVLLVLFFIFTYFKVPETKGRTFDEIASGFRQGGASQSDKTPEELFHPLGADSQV

**Q.** `COc1ccc(Nc2ncc3c(-c4cccc(NC(=O)CC(C)C)c4)c[nH]c3n2)cc1OC` was tested. Which inhibition did it give?
**A.** 7.31%

**Q.** How did the inhibition turn out when `CCN(CC)Cc1cc(NC(=O)c2ccccc2O)ccc1Oc1ccc(Cl)cc1` was run?
**A.** 2.02%

**Q.** How did the inhibition turn out when `CN(C)c1cc(NC(=O)Nc2ccc(SC(F)(F)F)cc2)c2ccccc2n1` was run?
**A.** -0.23%

**Q.** How did the inhibition turn out when `CC(C)c1cn2c3c(cc(C(=O)N[C@@H](Cc4ccccc4)[C@H](O)CNC4CCOCC4)cc13)N(C)S(=O)(=O)CC2` was run?
**A.** 3.12%

**Q.** For `Nc1cc2c(C3CCN(CC4CCN(C(=O)/C=C/c5ccc(Cl)c(Cl)c5)CC4)CC3)c[nH]c2cn1`, which inhibition is on record?
**A.** 1.83%

**Q.** How did the inhibition turn out when `COc1cccc2c1CCN(CCN1CCC(CNC(=O)c3ccc(-c4ccc(C#N)cc4)cc3)CC1)C2` was run?
**A.** 7.68%

**Q.** How did the inhibition turn out when `Cc1ccc(CNC(=O)[C@H](Cc2ccccc2)Nc2cc(C)nc(NCCc3ccc(F)cc3)n2)cc1` was run?
**A.** 5.47%

**Q.** How did the inhibition turn out when `Cc1sc2ncnc(Sc3nc4ccccc4[nH]3)c2c1C` was run?
**A.** 5.47%

**Q.** `Cc1nc(-c2ccc(C(F)(F)F)cn2)sc1C(=O)N1CCc2cc3nccc(N4CCN5CCC[C@H]5C4)c3cc21` was tested. Which inhibition did it give?
**A.** 7.49%

**Q.** Which inhibition does the source give for `CCc1cc2c(Sc3nnc(N)s3)ncnc2s1` here?
**A.** 2.44%

**Q.** `Cc1ccn2c(C(=O)N3CCN(c4cccc5c4nc(-c4ccoc4)n5Cc4ccccn4)CC3)c(C)nc2c1` was tested. Which inhibition did it give?
**A.** 2.33%

**Q.** With `CNCCNCc1cccc(-c2cccc(-c3nc4cc(C(F)(F)F)ccc4[nH]3)c2)c1` as the molecule, how does the inhibition read?
**A.** 2.15%

**Q.** For `Cc1cccc2nc(-c3ccc(-c4ccc(NC(=O)NCc5ccc(F)cc5)cc4)cc3)[nH]c12`, which inhibition is on record?
**A.** 0.56%

**Q.** Which inhibition does the source give for `COc1ccc(NC(=O)c2cn(-c3ccc(C(C)(C)C)cc3)nc2C)cc1N1CCN(C)CC1` here?
**A.** 1.31%

**Q.** `COc1ccc(Cl)c(CC2c3cc(O)c(Cl)cc3CCN2C)c1` (stereo not given) was tested. Which inhibition did it give?
**A.** -0.53%

**Q.** With `Nc1nccc2ccc(OC3CCCCC3)cc12` as the molecule, how does the inhibition read?
**A.** 0.26%

**Q.** How did the inhibition turn out when `COC(=O)c1cccc(CNCc2cccc(-c3ccc(-c4nc5ccccc5[nH]4)cc3)c2)c1` was run?
**A.** 5.57%

**Q.** `N#Cc1ccc(CN2CCC(Oc3ccc(NC(=O)c4ccco4)cc3Cl)CC2)cc1` was tested. Which inhibition did it give?
**A.** 0.38%

**Q.** How did the inhibition turn out when `CCCCC(CC)NC(=O)[C@H]1CNCCN1C(=O)CCCc1ccccc1` (stereo not given in full) was run?
**A.** 1.73%

**Q.** Which inhibition does the source give for `CC(C)OCCCNC(=O)c1nc(-c2cccc(C(F)(F)F)c2)sc1C(C)C` here?
**A.** 3.62%

**Q.** For `FC(F)(F)COc1c(CCNCCCCNCCc2ccc3ccccc3c2OCC(F)(F)F)ccc2ccccc12`, which inhibition is on record?
**A.** 105%

**Q.** How did the inhibition turn out when `O=C(Nc1cccc(C(F)(F)F)c1)c1ccc(S(=O)(=O)NC2CCN(CC3CCCCC3)CC2)cc1` was run?
**A.** 1.83%

**Q.** With `CC(=O)N1N=C(c2ccc(F)cc2)Sc2c1nc(C1CCCCC1)n2C(C)=O` as the molecule, how does the inhibition read?
**A.** 8.37%

**Q.** With `COc1ccc(-c2ccc(NC(=O)c3ccc(Cl)cc3)cc2)cc1CN1CCN(C)CC1` as the molecule, how does the inhibition read?
**A.** -0.67%

**Q.** `CN1CCC[C@H]1COc1ccc(CN2CC[C@H](NC(=O)c3ccc(Cl)c(Cl)c3)C2)cc1Br` was tested. Which inhibition did it give?
**A.** 2.61%

**Q.** Which inhibition does the source give for `CCCCCn1c(Sc2ccc(C#N)c([N+](=O)[O-])c2)nnc1-c1ccccc1` here?
**A.** 8.41%

**Q.** How did the inhibition turn out when `CCCCNCc1ccc(-c2nc(CN(Cc3ccc(Cl)c(Cl)c3)C(=O)CN(C)C)cs2)cc1` was run?
**A.** 50.3%

**Q.** Which inhibition does the source give for `CCCc1ccc(NC(=O)c2ccc(CN3CCCN(Cc4ccc(OC)cc4)CC3)cc2)cc1` here?
**A.** -1.19%

**Q.** Which inhibition does the source give for `CS(=O)(=O)c1ccc2c(c1)CCN(CCC1CCC(NC(=O)C(=Cc3cccc(C#N)c3)c3ccc(-c4ccccc4)cc3)CC1)CC2` (stereo not given) here?
**A.** 1.14%

**Q.** Which inhibition does the source give for `CCC(CC)N1CCN(CC(=O)Nc2ccc([N+](=O)[O-])cc2C(=O)Nc2cccc(OC)c2)CC1` here?
**A.** 3.1%

**Q.** With `CC1(C)NC(N)=NC(=N)N1OCCOc1ccc2ccccc2c1` as the molecule, how does the inhibition read?
**A.** 0.95%

**Q.** Which inhibition does the source give for `CCOC(=O)c1ccc(NC(=O)Nc2cccc(-c3ccc(-c4nc5cccc(C)c5[nH]4)s3)c2)cc1` here?
**A.** -0.56%

**Q.** How did the inhibition turn out when `N#Cc1cccc(NC(=O)NC2CCN(CCCCCNC(=O)/C=C/c3ccc(Cl)c(Cl)c3)CC2)c1` was run?
**A.** 4.68%

**Q.** With `CCN1C(=O)C(=NN=C(S)N2CCCC2)c2ccccc21` as the molecule, how does the inhibition read?
**A.** -0.3%

**Q.** How did the inhibition turn out when `CN(C)CCN(Cc1ccccc1)c1ccc([N+](=O)[O-])cc1C(F)(F)F` was run?
**A.** 7.95%

**Q.** Which inhibition does the source give for `O=C(Nc1ccc(-c2nc3ccccc3[nH]2)cc1)C1CCN(Cc2ccccc2)CC1` here?
**A.** 16.2%

**Q.** Which inhibition does the source give for `CNC(=O)c1cc(S(=O)(=O)N2CCN(c3ccccn3)CC2)c(C)s1` here?
**A.** -1.34%

**Q.** With `NCC1CCCN1Cc1cccc(-c2ccc(-c3nc4cc(C(F)(F)F)ccc4[nH]3)s2)c1` (stereo not given) as the molecule, how does the inhibition read?
**A.** 1.28%

**Q.** Which inhibition does the source give for `Fc1cc(Cl)ccc1Nc1ccnc2cc(-c3ccc(CNCCN4CCOCC4)o3)ccc12` here?
**A.** 1.58%

**Q.** `CS(=O)(=O)c1ccc(-c2cnc(N)c(-c3cccc(O)c3)c2)cc1` was tested. Which inhibition did it give?
**A.** 6.6%

Biological target: Hexose transporter 1 (Plasmodium falciparum) (UniProt O97467)
Test: ST_JUDE_LEISH: Cytotoxicity at 2uM final concentration against transgenic Leishmania Mexicana promastigotes LmPfHT that are glucose transport deficient and complemented with the Plasmodium falciparum hexose transporter. Activity is measured by DNA content using SYBR green in vitro
Assay type: functional

**Q.** How did the inhibition turn out when `COc1ccc(Nc2ncc3c(-c4cccc(NC(=O)CC(C)C)c4)c[nH]c3n2)cc1OC` was run?
**A.** 8.48%

**Q.** Which inhibition does the source give for `CCN(CC)Cc1cc(NC(=O)c2ccccc2O)ccc1Oc1ccc(Cl)cc1` here?
**A.** 0.32%

**Q.** With `CN(C)c1cc(NC(=O)Nc2ccc(SC(F)(F)F)cc2)c2ccccc2n1` as the molecule, how does the inhibition read?
**A.** 0.11%

**Q.** `CC(C)c1cn2c3c(cc(C(=O)N[C@@H](Cc4ccccc4)[C@H](O)CNC4CCOCC4)cc13)N(C)S(=O)(=O)CC2` was tested. Which inhibition did it give?
**A.** 2.83%

**Q.** For `Nc1cc2c(C3CCN(CC4CCN(C(=O)/C=C/c5ccc(Cl)c(Cl)c5)CC4)CC3)c[nH]c2cn1`, which inhibition is on record?
**A.** 0.67%

**Q.** How did the inhibition turn out when `COc1cccc2c1CCN(CCN1CCC(CNC(=O)c3ccc(-c4ccc(C#N)cc4)cc3)CC1)C2` was run?
**A.** 3.84%

**Q.** `Cc1ccc(CNC(=O)[C@H](Cc2ccccc2)Nc2cc(C)nc(NCCc3ccc(F)cc3)n2)cc1` was tested. Which inhibition did it give?
**A.** 4.28%

**Q.** Which inhibition does the source give for `Cc1sc2ncnc(Sc3nc4ccccc4[nH]3)c2c1C` here?
**A.** 8.07%

**Q.** With `Cc1nc(-c2ccc(C(F)(F)F)cn2)sc1C(=O)N1CCc2cc3nccc(N4CCN5CCC[C@H]5C4)c3cc21` as the molecule, how does the inhibition read?
**A.** 5.35%

**Q.** `CCc1cc2c(Sc3nnc(N)s3)ncnc2s1` was tested. Which inhibition did it give?
**A.** 0.05%

**Q.** With `Cc1ccn2c(C(=O)N3CCN(c4cccc5c4nc(-c4ccoc4)n5Cc4ccccn4)CC3)c(C)nc2c1` as the molecule, how does the inhibition read?
**A.** 1.01%

**Q.** For `CNCCNCc1cccc(-c2cccc(-c3nc4cc(C(F)(F)F)ccc4[nH]3)c2)c1`, which inhibition is on record?
**A.** 1.32%

**Q.** How did the inhibition turn out when `Cc1cccc2nc(-c3ccc(-c4ccc(NC(=O)NCc5ccc(F)cc5)cc4)cc3)[nH]c12` was run?
**A.** 0.89%

**Q.** `COc1ccc(NC(=O)c2cn(-c3ccc(C(C)(C)C)cc3)nc2C)cc1N1CCN(C)CC1` was tested. Which inhibition did it give?
**A.** 0.2%

**Q.** With `COc1ccc(Cl)c(CC2c3cc(O)c(Cl)cc3CCN2C)c1` (stereo not given) as the molecule, how does the inhibition read?
**A.** -0.87%

**Q.** With `Nc1nccc2ccc(OC3CCCCC3)cc12` as the molecule, how does the inhibition read?
**A.** 1.26%

**Q.** For `COC(=O)c1cccc(CNCc2cccc(-c3ccc(-c4nc5ccccc5[nH]4)cc3)c2)c1`, which inhibition is on record?
**A.** 5.76%

**Q.** Which inhibition does the source give for `N#Cc1ccc(CN2CCC(Oc3ccc(NC(=O)c4ccco4)cc3Cl)CC2)cc1` here?
**A.** 1.94%

**Q.** With `CCCCC(CC)NC(=O)[C@H]1CNCCN1C(=O)CCCc1ccccc1` (stereo not given in full) as the molecule, how does the inhibition read?
**A.** 1.94%

**Q.** For `CC(C)OCCCNC(=O)c1nc(-c2cccc(C(F)(F)F)c2)sc1C(C)C`, which inhibition is on record?
**A.** 4.03%

**Q.** For `FC(F)(F)COc1c(CCNCCCCNCCc2ccc3ccccc3c2OCC(F)(F)F)ccc2ccccc12`, which inhibition is on record?
**A.** 103%

**Q.** `O=C(Nc1cccc(C(F)(F)F)c1)c1ccc(S(=O)(=O)NC2CCN(CC3CCCCC3)CC2)cc1` was tested. Which inhibition did it give?
**A.** 1.62%

**Q.** With `CC(=O)N1N=C(c2ccc(F)cc2)Sc2c1nc(C1CCCCC1)n2C(C)=O` as the molecule, how does the inhibition read?
**A.** 6.09%

**Q.** `COc1ccc(-c2ccc(NC(=O)c3ccc(Cl)cc3)cc2)cc1CN1CCN(C)CC1` was tested. Which inhibition did it give?
**A.** -2.59%

**Q.** `CN1CCC[C@H]1COc1ccc(CN2CC[C@H](NC(=O)c3ccc(Cl)c(Cl)c3)C2)cc1Br` was tested. Which inhibition did it give?
**A.** 2.26%

**Q.** `CCCCCn1c(Sc2ccc(C#N)c([N+](=O)[O-])c2)nnc1-c1ccccc1` was tested. Which inhibition did it give?
**A.** 9.62%

**Q.** With `CCCCNCc1ccc(-c2nc(CN(Cc3ccc(Cl)c(Cl)c3)C(=O)CN(C)C)cs2)cc1` as the molecule, how does the inhibition read?
**A.** 52.9%

**Q.** Which inhibition does the source give for `CCCc1ccc(NC(=O)c2ccc(CN3CCCN(Cc4ccc(OC)cc4)CC3)cc2)cc1` here?
**A.** -0.55%

**Q.** `CS(=O)(=O)c1ccc2c(c1)CCN(CCC1CCC(NC(=O)C(=Cc3cccc(C#N)c3)c3ccc(-c4ccccc4)cc3)CC1)CC2` (stereo not given) was tested. Which inhibition did it give?
**A.** 2.77%

**Q.** Which inhibition does the source give for `CCC(CC)N1CCN(CC(=O)Nc2ccc([N+](=O)[O-])cc2C(=O)Nc2cccc(OC)c2)CC1` here?
**A.** 1.8%

**Q.** Which inhibition does the source give for `CC1(C)NC(N)=NC(=N)N1OCCOc1ccc2ccccc2c1` here?
**A.** -0.86%

**Q.** `CCOC(=O)c1ccc(NC(=O)Nc2cccc(-c3ccc(-c4nc5cccc(C)c5[nH]4)s3)c2)cc1` was tested. Which inhibition did it give?
**A.** 0.81%

**Q.** With `N#Cc1cccc(NC(=O)NC2CCN(CCCCCNC(=O)/C=C/c3ccc(Cl)c(Cl)c3)CC2)c1` as the molecule, how does the inhibition read?
**A.** 5.86%

**Q.** With `CCN1C(=O)C(=NN=C(S)N2CCCC2)c2ccccc21` as the molecule, how does the inhibition read?
**A.** -1.51%

**Q.** With `CN(C)CCN(Cc1ccccc1)c1ccc([N+](=O)[O-])cc1C(F)(F)F` as the molecule, how does the inhibition read?
**A.** 7.06%

**Q.** How did the inhibition turn out when `O=C(Nc1ccc(-c2nc3ccccc3[nH]2)cc1)C1CCN(Cc2ccccc2)CC1` was run?
**A.** 23.4%

**Q.** `CNC(=O)c1cc(S(=O)(=O)N2CCN(c3ccccn3)CC2)c(C)s1` was tested. Which inhibition did it give?
**A.** -1.2%

**Q.** With `NCC1CCCN1Cc1cccc(-c2ccc(-c3nc4cc(C(F)(F)F)ccc4[nH]3)s2)c1` (stereo not given) as the molecule, how does the inhibition read?
**A.** 0.87%

**Q.** With `Fc1cc(Cl)ccc1Nc1ccnc2cc(-c3ccc(CNCCN4CCOCC4)o3)ccc12` as the molecule, how does the inhibition read?
**A.** 1.07%

**Q.** For `CS(=O)(=O)c1ccc(-c2cnc(N)c(-c3cccc(O)c3)c2)cc1`, which inhibition is on record?
**A.** 6.49%

— ChEMBL document CHEMBL3433997, “St. Jude Leishmania screening dataset” (2016)
